# Source: ChEMBL document CHEMBL3988442, “University of Dundee, Small-Polar-MMV Screening Library” (2021)
# Target: T1, Aspartate--tRNA(Asp/Asn) ligase (Mycobacterium tuberculosis (strain ATCC 25618 / H37Rv)) (UniProt P9WFW3); further: in the data most compounds retested in dose-response had high values
# T1 sequence (whole entry): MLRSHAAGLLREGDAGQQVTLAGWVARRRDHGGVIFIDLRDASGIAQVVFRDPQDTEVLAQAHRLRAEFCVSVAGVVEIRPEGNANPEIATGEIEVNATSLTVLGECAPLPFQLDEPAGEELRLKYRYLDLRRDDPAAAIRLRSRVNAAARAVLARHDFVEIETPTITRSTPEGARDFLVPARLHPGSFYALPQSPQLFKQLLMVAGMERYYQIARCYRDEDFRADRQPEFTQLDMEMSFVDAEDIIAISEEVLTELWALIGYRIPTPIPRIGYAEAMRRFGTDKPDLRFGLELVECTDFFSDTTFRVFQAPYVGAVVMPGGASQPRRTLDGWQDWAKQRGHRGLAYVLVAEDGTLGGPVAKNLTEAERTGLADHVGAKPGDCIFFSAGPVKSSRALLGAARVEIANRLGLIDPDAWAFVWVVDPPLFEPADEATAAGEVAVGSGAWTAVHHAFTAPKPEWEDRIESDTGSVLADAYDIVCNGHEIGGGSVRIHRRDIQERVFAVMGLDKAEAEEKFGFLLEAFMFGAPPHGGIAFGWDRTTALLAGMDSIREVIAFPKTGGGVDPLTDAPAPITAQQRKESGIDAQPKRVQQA
# Experiment: Assay for Asp RNA synthetase-1 from Mycobacterium tuberculosis
# Type: functional
# Parameters: scale not given: direction of the effect not stated beside the values
# Conditions: 30 µM
row,Structure (SMILES),Percent Effect
1,Cc1ccc(CC(=O)N2CCCC(c3nc(C)cs3)C2)cn1 (stereo not given),2.77%
2,Cc1c(C2CCCN(C(=O)Cc3ccccn3)C2)n2c(nc1=O)CCC2 (stereo not given),2.63%
3,CC(O)CN1CCN(C(=O)c2ccc(Cn3cccn3)cc2)CC1 (stereo not given),5.51%
4,Cc1cc(C)c(CNC(=O)N2CCCC2c2cccn2C)c(=O)[nH]1 (stereo not given),-3.71%
5,CS(=O)(=O)NCCCNC(=O)c1cccc(-n2cccc2)c1,-2.88%
6,NC(=O)CN1CCC(NC(=O)Nc2nccs2)CC1,-4.06%
7,Cc1nnc2n1CCN(Cc1csc(Cc3ccccc3)n1)C2,-4.28%
8,Cc1cccc(-c2nc(C)nn2CC(=O)NC2CCCC2)c1,-5.28%
9,NC(=O)CN1CCC(C(=O)N2CCCC(OCc3cccnc3)C2)CC1 (stereo not given),-13.4%
10,O=C(NC1CCN(c2snc3ccccc23)CC1)C1CCC1,4.7%
11,COc1ccc(Oc2cncc(C3CCCN3C(C)=O)n2)cc1 (stereo not given),0.194%
12,CCCn1nc2c(cc1=O)CN(CCCN1CCCC1=O)CC2,10.1%
13,O=S(=O)(Nc1cnn(C2CCOCC2)c1)c1c(F)cccc1F,2.52%
14,Cc1ncc2c(n1)CN(CCCc1nc3ccccc3o1)CC2,6.8%
15,CCN1CCN(C2CCN(Cc3nc4ccccc4o3)CC2)C1=O,12.7%
16,Cc1cnn(CC2CCCCN2C(=O)CN(C)C2CC2)c1 (stereo not given),2.98%
17,Cc1ccc([C@]2(O)CC[C@H]3CN(Cc4cc(C)c(O)c(C)c4)C[C@H]32)nc1,3.29%
18,COc1ccccc1C(O)CNC(=O)Nc1ncccc1C (stereo not given),-3.63%
19,CC(C)NC(=O)c1ccc2c(c1)nc1n2CCN(C(C)C)C1,-0.435%
20,CCc1nc(C2CCCN2Cc2nnc(Cc3ccccc3)o2)no1 (stereo not given),-0.231%

row,Structure (SMILES),Percent Effect
1,Cc1ccc(NC(=O)C2CSCN2C(=O)c2cc[nH]n2)c(C)c1 (stereo not given),-3.15%
2,CC(C)C(=O)NCCCn1ncc2c(Cl)cccc21,16.5%
3,Cc1ccc(CNCCOc2ccc(S(C)(=O)=O)cc2)cc1,1.28%
4,CN(Cc1ccc(OC(F)F)cc1)C(=O)CS(=O)(=O)c1ccc(Cl)cc1,0.524%
5,CC(C)(C(=O)NCC1CC1)c1ccccc1F,-1.98%
6,CN(Cc1ccccc1)CC(O)Cn1cnc2ccsc2c1=O (stereo not given),-1.75%
7,NC(=O)N1CCC2(CC1)CN(c1ccsc1)C(=O)CO2,1.31%
8,N#Cc1ccc(F)c(CN2CCCC2Cn2cccn2)c1 (stereo not given),0.262%
9,CCN(CC)S(=O)(=O)N1CCCC(c2ccc(C(=O)O)cc2)C1 (stereo not given),-0.279%
10,CCc1ccccc1NC(=O)N1CCn2cnc(COC)c2C1,-3.09%
11,NC(=O)C1CN(C(=O)Nc2cc(Cl)cc(Cl)c2)CCO1 (stereo not given),1.82%
12,Cc1cccc2nc(C(=O)N3CCC(Nc4cccnn4)CC3)cn12,-1.93%
13,Cc1cc(-c2nn(C)c(Cl)c2CN2CCOCC(O)C2)no1 (stereo not given),-2.42%
14,Cc1nccn1C1CCCN(C(=O)c2cc3ccccc3[nH]2)C1 (stereo not given),0.714%
15,Fc1ccc(CN2CCCC(Cn3cncn3)C2)c2ncccc12 (stereo not given),14.3%
16,CCc1nc(CN2CCCC(NCc3cnn(C(C)(C)C)c3)C2)no1 (stereo not given),-3.23%
17,COCC(=O)NCc1cc(=O)n2c(n1)CN(Cc1ccsc1)CCC2,5.55%
18,Cc1nccc(C(=O)N2CCCN(Cc3cnn(C(C)C)c3)CC2)n1,-2.77%
19,CCn1ncc2c1C(COC)CN(Cc1ccsc1)C2 (stereo not given),-1.74%
20,O=C(c1ccco1)N1CCC2(CCC(=O)N2Cc2cccc(F)c2)CC1,1.32%

# Target: Shiga toxin 2 (Escherichia coli O157:H7) (UniProt P09385+P09386)
# Experiment: E. coli 0.157:H7 Shiga Toxin SOP - stx2 screening assay
# Type: functional
# Parameters: scale not given: direction of the effect not stated beside the values
# Conditions: 30 µM
row,Structure (SMILES),Percent Effect
1,Cc1ccc(CC(=O)N2CCCC(c3nc(C)cs3)C2)cn1 (stereo not given),7.66%
2,Cc1c(C2CCCN(C(=O)Cc3ccccn3)C2)n2c(nc1=O)CCC2 (stereo not given),-14.2%
3,CC(O)CN1CCN(C(=O)c2ccc(Cn3cccn3)cc2)CC1 (stereo not given),14.6%
4,Cc1cc(C)c(CNC(=O)N2CCCC2c2cccn2C)c(=O)[nH]1 (stereo not given),-31.2%
5,CS(=O)(=O)NCCCNC(=O)c1cccc(-n2cccc2)c1,-28.3%
6,NC(=O)CN1CCC(NC(=O)Nc2nccs2)CC1,-29.4%
7,Cc1nnc2n1CCN(Cc1csc(Cc3ccccc3)n1)C2,1.17%
8,Cc1cccc(-c2nc(C)nn2CC(=O)NC2CCCC2)c1,-29.1%
9,NC(=O)CN1CCC(C(=O)N2CCCC(OCc3cccnc3)C2)CC1 (stereo not given),18%
10,O=C(NC1CCN(c2snc3ccccc23)CC1)C1CCC1,-22.1%
11,COc1ccc(Oc2cncc(C3CCCN3C(C)=O)n2)cc1 (stereo not given),-6.98%
12,CCCn1nc2c(cc1=O)CN(CCCN1CCCC1=O)CC2,12.4%
13,O=S(=O)(Nc1cnn(C2CCOCC2)c1)c1c(F)cccc1F,1.54%
14,Cc1ncc2c(n1)CN(CCCc1nc3ccccc3o1)CC2,-10.6%
15,CCN1CCN(C2CCN(Cc3nc4ccccc4o3)CC2)C1=O,21.6%
16,Cc1cnn(CC2CCCCN2C(=O)CN(C)C2CC2)c1 (stereo not given),-50.8%
17,Cc1ccc([C@]2(O)CC[C@H]3CN(Cc4cc(C)c(O)c(C)c4)C[C@H]32)nc1,-2.26%
18,COc1ccccc1C(O)CNC(=O)Nc1ncccc1C (stereo not given),8.45%
19,CC(C)NC(=O)c1ccc2c(c1)nc1n2CCN(C(C)C)C1,-61.8%
20,CCc1nc(C2CCCN2Cc2nnc(Cc3ccccc3)o2)no1 (stereo not given),6.08%

row,Structure (SMILES),Percent Effect
1,Cc1ccc(NC(=O)C2CSCN2C(=O)c2cc[nH]n2)c(C)c1 (stereo not given),12%
2,CC(C)C(=O)NCCCn1ncc2c(Cl)cccc21,-6.02%
3,Cc1ccc(CNCCOc2ccc(S(C)(=O)=O)cc2)cc1,-76.7%
4,CN(Cc1ccc(OC(F)F)cc1)C(=O)CS(=O)(=O)c1ccc(Cl)cc1,15%
5,CC(C)(C(=O)NCC1CC1)c1ccccc1F,-2.97%
6,CN(Cc1ccccc1)CC(O)Cn1cnc2ccsc2c1=O (stereo not given),-2.3%
7,NC(=O)N1CCC2(CC1)CN(c1ccsc1)C(=O)CO2,-21.1%
8,N#Cc1ccc(F)c(CN2CCCC2Cn2cccn2)c1 (stereo not given),1.36%
9,CCN(CC)S(=O)(=O)N1CCCC(c2ccc(C(=O)O)cc2)C1 (stereo not given),-2.52%
10,CCc1ccccc1NC(=O)N1CCn2cnc(COC)c2C1,6.27%
11,NC(=O)C1CN(C(=O)Nc2cc(Cl)cc(Cl)c2)CCO1 (stereo not given),8.74%
12,Cc1cccc2nc(C(=O)N3CCC(Nc4cccnn4)CC3)cn12,8.8%
13,Cc1cc(-c2nn(C)c(Cl)c2CN2CCOCC(O)C2)no1 (stereo not given),16.3%
14,Cc1nccn1C1CCCN(C(=O)c2cc3ccccc3[nH]2)C1 (stereo not given),0.146%
15,Fc1ccc(CN2CCCC(Cn3cncn3)C2)c2ncccc12 (stereo not given),-38.7%
16,CCc1nc(CN2CCCC(NCc3cnn(C(C)(C)C)c3)C2)no1 (stereo not given),2.93%
17,COCC(=O)NCc1cc(=O)n2c(n1)CN(Cc1ccsc1)CCC2,10%
18,Cc1nccc(C(=O)N2CCCN(Cc3cnn(C(C)C)c3)CC2)n1,-13.2%
19,CCn1ncc2c1C(COC)CN(Cc1ccsc1)C2 (stereo not given),-2.67%
20,O=C(c1ccco1)N1CCC2(CCC(=O)N2Cc2cccc(F)c2)CC1,-6.58%
